Source: PubChem
Most compounds without a hit are left out; they make up all but 4.3% or so of the library.
HSF1 inhib – HSF1 inhibition. activity change, negative = inhibition, % at 7.5 µM (by protocol). AID 2098. 300,000 compounds, 0.77% hits. NIH3T3-HGL HSE-luciferase, MG132-induced, luminescence 8 h; hits give low values;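 active = more than half of replicate wells show activity change below -50%, luminescence cut by over half; inconclusive = some wells, but at most half, below -50%; inactive = no replicate well below -50%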;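 note: luciferase reports HSF-1 transcriptional activity via heat shock element; 0% = median of DMSO wells and -100% = zero luminescence signal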
SMARCA2 activ – SMARCA2 function activation, primary screen. MG213 cells, MMTV-luciferase reporter, dexamethasone, overnight. activation, % at 9.1 µM. 370,000 compounds, 1% hits. AID 652017; in the data active = activation above about 7.8%;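 note: 0% = vehicle wells and 100% = reference activator wells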
MITF act – activators of MITF-driven TRPM1 promoter activity in SK-MEL-5 cells; SK-MEL-5 TRPM1-promoter luciferase, 24 h; % of positive control, neutral wells = 0; activation, % at 12.5 µM; 300,000 compounds, 0.75% hits; AID 588334;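 active = mean activation of at least 80% with every replicate also reaching 80%; inconclusive = mean reaches 80% but some replicate falls short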;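 note: 0% = neutral control wells and 100% = parthenolide positive control wells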
HSF-1 act – increases HSF-1 driven luciferase reporter signal; NIH3T3-HGL HSF-1 luciferase reporter, MG132, 8 h; 100% = twice DMSO control signal; activation, % at 9 µM; 300,000 compounds, 1.7% hits; AID 504408;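 active = mean replicate activation of at least 50% with a set share of replicates each reaching 50%; inconclusive = only one of those two conditions met; inactive = mean below 50% and too few replicates reaching it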;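 note: 0% = median of the neutral control wells and 100% = twice that signal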
Wnt act – activates Wnt/beta-catenin signaling in a reporter cell assay. activator, plate reader. activation, % at 9.35 µM. 300,000 compounds, 1.2% hits; in the data active = activation above about 30%, passing the limit was not always enough; inconclusive = no clear call, values can overlap the other calls;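 note: 0% = neutral control wells and 100% = positive control wells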
esBAF inh – blocks esBAF chromatin remodeling in mouse ES cells; Bmi1-luciferase knock-in reporter, 24 h; 100% = twice the neutral-well signal; reporter increase, % at 12.5 µM; 350,000 compounds, 2% hits; AID 602393; in the data active = activation above about 40%; inconclusive = no clear call, values can overlap the other calls;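 note: 0% = median of the plate's neutral control wells and 100% = double that signal; a rise in the Bmi1 reporter signal indicates esBAF inhibition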
The depositor's hits bear a star; ? = inconclusive; . = no result given.

SMILES	HSF1 inhib	SMARCA2 activ	MITF act	HSF-1 act	Wnt act	esBAF inh
C/C(=N\Nc1ccc(Cl)cc1)c1ccccn1	10.0	1.7	28.8	-8.1	.	48.2*
C=C(C)CSc1nc2ncccc2[nH]1	-4.4	-0.1	6.3	-3.1	.	5.8
CCC(=O)Nc1ccc2c(c1)C(=O)N(C)C[C@H](OC)[C@@H](C)CN(C(=O)Cc1ccccn1)[C@@H](C)CO2	.	.	.	.	.	-5.8
COc1ccc(-c2cc(-c3cc(F)ccc3O)[nH]n2)cc1OC	.	1.1	100.2*	.	27.2	?
CN1C(=O)/C(=C2\SC(N3CCCCCC3)=NC2=O)c2ccccc21	12.5	4.4	.	34.5	.	46.0*
CCC(=O)Nc1sc2c(c1C(N)=O)CCN(Cc1ccccc1)C2	4.9	0.5	.	7.1	39.3*	31.0
COc1cccc(-c2ccc([C@H]3[C@@H](CO)N4CCCCN(CC5CC5)C[C@@H]34)cc2)c1	.	.	.	.	.	6.3
Cc1cc2ncc(-c3ccc(Cl)cc3)cn2n1	19.9	7.4	90.8*	23.5	17.0	?
CC1(CCOCc2ccccc2)NC(=O)NC1=O (stereo unspecified)	.	-0.7	-0.6	.	-2.5	-1.0
Cc1ccc(S(=O)(=O)N(C)C[C@@H]2Oc3c(NC(=O)c4nc5ccccc5s4)cccc3C(=O)N([C@@H](C)CO)C[C@@H]2C)cc1	.	.	.	.	.	0.7
C[C@@H]1CN([C@H](C)CO)C(=O)c2cc(NS(=O)(=O)c3ccc(Cl)cc3)ccc2O[C@@H]1CN(C)Cc1ccc(C(=O)O)cc1	.	.	.	.	.	3.9
COc1ccc(S(=O)(=O)Nc2ccc3c(c2)C(=O)N([C@@H](C)CO)C[C@@H](C)[C@@H](CN(C)Cc2ccccc2)OCCCC[C@H](C)O3)cc1	.	.	.	.	.	0.3
C[C@H]1CCCCO[C@@H](CN(C)C)[C@@H](C)CN([C@@H](C)CO)C(=O)c2cc(NC(=O)Nc3ccc4c(c3)OCO4)ccc2O1	.	.	.	.	.	-4.1
FC(F)Sc1ccc(Nc2ncnc3nc[nH]c23)cc1	-4.0	3.4	94.9*	-4.7	.	-2.7
COCC(=O)Nc1ccc2c(c1)C(=O)N(C)C[C@@H](OC)[C@@H](C)CN(Cc1ccncc1)[C@@H](C)CO2	.	.	.	.	.	-4.3
CCCNC(=O)C[C@@H]1C[C@H]2c3cc(NC(=O)COC)ccc3O[C@H]2[C@@H](CO)O1	.	.	.	.	.	1.6
NC(=O)c1ccccc1OCC(=O)Nc1ccc2c(c1)OCCO2	.	0.5	95.9*	.	22.4	?
O=C(Cc1ccc(Cl)cc1)Nc1ccccc1Sc1ccccc1	7.4	-2.5	1.4	19.6	.	.
NNC(=O)c1ccc2nc(-c3ccc(Br)cc3)cn2c1	-0.7	7.2	92.8*	9.6	15.8	.
CC(=O)NCCNc1nc2cc(-c3ccc(C)cc3)sc2c(=O)n1C	.	-4.2	.	.	4.7	53.5*
COCC(=O)Nc1ccc2c(c1)[C@@H]1C[C@H](CC(=O)NCc3ccccc3F)O[C@@H](CO)[C@@H]1O2	.	.	.	.	.	-7.3
O=C(Nc1ccc2c(c1)OCCO2)c1cc2ccccc2o1	15.3	2.3	26.7	60.8*	4.7	25.2
COc1ccc(-c2cnc3c(c2)C(=O)N([C@@H](C)CO)C[C@H](C)[C@@H](CN(C)C(=O)Cc2ccncc2)O3)cc1	.	.	.	.	.	4.2
C[C@H]1CN([C@@H](C)CO)C(=O)c2cc(NC(=O)Nc3ccccc3)ccc2O[C@H]1CN(C)S(=O)(=O)c1cccs1	.	.	.	.	.	-2.9
Cn1c(SCC(=O)NCC2CCCO2)ncc(C(=O)Nc2ccc(Cl)cc2)c1=O (stereo unspecified)	29.2	1.7	-67.8	57.5*	13.1	28.8
SMILES	HSF1 inhib	SMARCA2 activ	MITF act	HSF-1 act	Wnt act	esBAF inh
CC(/C=N/NC(=O)c1cccc(F)c1)=C\c1ccccc1	57.2	1.9	44.0	83.3*	39.6*	6.9
C[C@H]1CN([C@@H](C)CO)C(=O)c2cc(NS(C)(=O)=O)ccc2O[C@H]1CN(C)C(=O)Nc1ccc2c(c1)OCO2	.	.	.	.	.	1.3
CC(C)NC(=O)c1cc(-c2ccc3c(c2)OCO3)on1	9.6	2.8	.	22.7	42.8*	-5.1
Cc1ccc(C(=O)COC(=O)COc2ccccc2[N+](=O)[O-])s1	.	-2.3	.	.	-4.7	6.2
O=C(Nc1ccc(F)c(Cl)c1)c1ccc2c(=O)n3c(nc2c1)CCCCC3	-0.6	0.3	.	20.8	?	11.7
O=C(/C=C/C=C/c1ccccc1)c1ccco1	40.8	4.5	16.0	?	39.6*	5.1
Fc1ccc(-n2cc(CNCCc3ccccn3)c(-c3ccccc3Cl)n2)cc1	-52.5*	0.0	1.9	-65.5	-2.6	0.1
C[C@@H]1CN([C@H](C)CO)C(=O)Cc2cc(NS(=O)(=O)c3cn(C)cn3)ccc2O[C@H]1CN(C)CC1CCCCC1	.	.	.	.	.	-3.3
Cc1cccc(NC(=S)NCc2ccccn2)c1	32.9	0.5	4.9	45.6	.	13.6
CCOc1ccc(C(=O)C2CCN(CC(=O)Nc3ccccc3N3CCOCC3)CC2)cc1	13.5	4.6	-3.9	-3.8	.	-1.5
O=[N+]([O-])c1ccc(C=NN2CCCCCC2)cc1	.	-1.8	40.6	.	59.9*	69.2*
O=C(NNC(=S)Nc1ccc(Br)cc1)c1ccccc1	7.4	5.3	22.5	5.1	9.1	34.4
Nc1c(C(=O)c2ccc(Br)s2)oc2ccccc12	11.0	7.2	29.7	24.7	35.3*	74.1*
CCn1c(C)csc1=NC(=O)c1ccccc1	12.3	2.7	-0.2	32.0	19.6	1.5
CC12CN(C(=S)Nc3ccccc3)CC(C)(CN(C(=S)Nc3ccccc3)C1)C2=O	28.1	-3.3	0.1	73.6*	-1.5	2.0
CCOC(=O)c1c(C)[nH]c(N=Nc2cccc(C)c2)c1C	28.7	-0.6	102.9*	48.1	.	78.9*
Cn1cccc1C(=O)OCc1cc(Cl)cc2c1OCOC2	19.6	6.6	68.6	26.0	72.7*	36.9
Cc1noc(C)c1NC(=O)N(C)C[C@H]1Oc2ccc(NC(=O)NC3CCCCC3)cc2CC(=O)N([C@H](C)CO)C[C@H]1C	.	.	.	.	.	-5.1
O=C(/C=C/Nc1ccccc1Oc1ccccc1)c1ccco1	3.6	7.9*	4.9	35.8	-0.5	13.7
CCCn1c(NC(=S)Nc2ccccc2)nc2ccccc21	-8.8	-1.1	16.0	-6.1	.	10.6
CCOc1cccc(/C=C2\NC(=S)N(c3ccccc3)C2=O)c1O	81.9	2.5	28.3	102.1*	16.1	?
CCCCOC(=O)N/N=C/C=C/c1ccccc1	-0.7	2.0	32.6	8.9	-1.2	51.4*
Cc1cccc(C(=O)OCC(=O)NCc2cccs2)c1	0.8	-1.6	6.8	1.9	2.3	-10.1
Cc1cc(C(=O)COC(=O)c2ccc(Cl)c(S(N)(=O)=O)c2)c(C)n1C1CC1	29.8	3.1	97.2*	39.2	44.6*	77.8*
CCC1(c2ccccc2)NC(=O)N(CC#N)C1=O (stereo unspecified)	-3.4	-2.9	-6.6	5.5	-3.0	-3.5
Cc1nc(SCC(=O)NCC2CCCO2)[nH]c(=O)c1C (stereo unspecified)	-55.9*	-1.9	4.1	-66.6	2.4	.
